Screening results (PubChem BioAssay)
A selection: hits, their analogues and other compounds. The true share with any hit is near 1.6%.
KCNQ2 inh = blocks the rat KCNQ2 potassium channel; CHO-K1 KCNQ2, FluxOR thallium flux, 20 min; hits give low values; B-score at 10 µM; 310,000 compounds, 1.1% hits; AID 2156;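 active means fluorescence ratio B-score at most minus 3 library SDs, with starting brightness B-score within 2 library SDs, cut at about -5.5 in these data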
KCNQ2 enhance = enhances the rat KCNQ2 potassium channel; O88943; CHO-K1 KCNQ2, FluxOR thallium flux fluorescence; hits give high values; B-score at 10 µM; 310,000 compounds, 0.54% hits; AID 2239;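 active means fluorescence ratio B-score at least 3 SD of library B-scores, with initial fluorescence B-score within 3 of them, cut at about 5.3 in these data; same plate scores as AID 2156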;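 further: B-score of peak minus minimum over baseline fluorescence ratio after K+ and Tl+ stimulus; positive B-score means potentiation of KCNQ2 with more thallium influx and brighter signal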
KCNQ2 inh conf = rat KCNQ2 channel inhibition, confirmatory screen; shares compounds with KCNQ2 inh; KCNQ2-expressing cells, thallium flux; hits give low values; activity change, negative = inhibition, % at 10 µM; 1,000 compounds, 57% hits; AID 493025;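 further: 0% = vehicle wells and values are ratio percent relative to vehicle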
KCNQ1 spec = selectivity of KCNQ2 inhibitors against human KCNQ1; 1,000 compounds, 15% hits; activity change, negative = inhibition, % at 10 µM; shares compounds with KCNQ2 inh; AID 493026; KCNQ1-expressing cells, FluxOR thallium flux fluorescence; hits give low values;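 active means activity change at least 3 SD of negative controls below their mean in both duplicate wells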;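 further: CHO cells stably transfected with KCNQ1 and depolarized by potassium stimulus; peak minus minimum fluorescence over baseline after thallium addition; 0% = vehicle negative control and -100% = blank without thallium stimulus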
Target sequence (P51787 whole entry, looked up): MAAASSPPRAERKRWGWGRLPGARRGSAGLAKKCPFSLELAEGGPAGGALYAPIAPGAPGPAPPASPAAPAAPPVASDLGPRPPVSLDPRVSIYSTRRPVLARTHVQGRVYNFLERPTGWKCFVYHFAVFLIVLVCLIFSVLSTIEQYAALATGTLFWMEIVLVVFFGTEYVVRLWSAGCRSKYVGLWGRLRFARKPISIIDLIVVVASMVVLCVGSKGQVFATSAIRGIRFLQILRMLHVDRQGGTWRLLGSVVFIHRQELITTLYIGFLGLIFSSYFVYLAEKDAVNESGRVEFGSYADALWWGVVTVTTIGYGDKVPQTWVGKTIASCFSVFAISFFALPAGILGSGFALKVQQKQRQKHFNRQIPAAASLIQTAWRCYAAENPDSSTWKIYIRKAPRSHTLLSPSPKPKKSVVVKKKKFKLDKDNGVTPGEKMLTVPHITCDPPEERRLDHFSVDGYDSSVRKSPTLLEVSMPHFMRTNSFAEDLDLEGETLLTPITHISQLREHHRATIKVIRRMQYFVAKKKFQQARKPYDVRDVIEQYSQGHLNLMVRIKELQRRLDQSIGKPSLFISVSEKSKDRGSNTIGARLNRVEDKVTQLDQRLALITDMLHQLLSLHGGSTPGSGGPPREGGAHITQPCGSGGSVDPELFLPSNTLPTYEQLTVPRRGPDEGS
CHO Tl ctr = KCNQ2 inhibitor counter-screen hit in parental CHO cells; shares compounds with KCNQ2 inh; thallium flux counter-screen; hits give low values; activity change, % at 10 µM; 1,000 compounds, 14% hits;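 further: 0% = vehicle negative controls with stimulus buffer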
KCNQ2 inh confirm = blocks rat KCNQ2 current in automated patch clamp; KCNQ2-expressing cells; 550 compounds, 49% hits; calls only at 10 µM; shares compounds with KCNQ2 inh
Kir21 conf inh = confirmation of mouse Kir2.1 potassium channel inhibitors. shares compounds with KCNQ2 enhance. Kir2.1-expressing cells, FluxOR thallium flux fluorescence; hits give low values. Tl flux remaining, % of negative control (hits give low values), % at 10 µM. 2,300 compounds, 41% hits;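 active means Primary-screen hit whose thallium flux fell at least 3 control SD below untreated wells in both duplicates, with normal baseline fluorescence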;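 further: 0% = blank wells without stimulus and 100% = stimulated no-compound controls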
HEK293 Tl flux = parental HEK293 activity in Kir2.1 inhibitor counter-screen; shares compounds with KCNQ2 enhance; parental HEK293 cells, FluxOR thallium flux fluorescence; 0% = unstimulated blank wells; FluxOR signal as % of negative control (100 = no effect), % at 10 µM; 2,300 compounds, 19% hits;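 active means dye signal at least 3 control SD above or below untreated wells in both duplicates, raw fluorescence within 3, either direction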;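 further: percent is based on the flux ratio of peak minus minimum fluorescence over baseline F0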
* = called active by the depositor. Unless noted, how the calls were made is not given here.

`CN(C)c1ccc(/C=C2/C(=N\O)C3CCN2CC3)cc1` gave KCNQ2 inh inactive.
For c1ccc(-c2cc(-c3ccccc3)[n+](-c3ccccc3)c(-c3ccccc3)c2)cc1 the results were KCNQ2 inh -13*, KCNQ2 enhance -13, KCNQ2 inh conf inactive, KCNQ1 spec inactive, CHO Tl ctr inactive, Kir21 conf inh 34%* and HEK293 Tl flux inactive.
Screening CN1CCN(c2c(C#N)c(C(F)(F)F)nn2C)CC1 returned KCNQ2 inh inactive.
For O=C(CN1CCCC1)Nc1ccc(Cl)cc1C(=O)c1ccccc1 the results were KCNQ2 inh inactive and KCNQ2 enhance 1.1.
Screening Oc1cc(Cl)ccc1Oc1ccc(Cl)cc1Cl returned KCNQ2 inh inactive.
`COC(=O)C1=CO[C@@H](C)[C@H]2CN3CC[C@]4(C(=O)Nc5ccccc54)[C@@H]3C[C@H]12` gave KCNQ2 inh inactive and KCNQ2 enhance 0.01.
Screening CC/C(=N\NC(=O)c1ccccc1)c1c(O)n(C2CCCCC2)c(=O)[nH]c1=O returned KCNQ2 inh inactive and KCNQ2 enhance 3.7.
`N=c1sccn1Cc1ccc(Cl)cc1Cl` gave KCNQ2 inh inactive and KCNQ2 enhance 1.7.
COC[C@]12CN(C)C3C4[C@H](OC)[C@H]1C3([C@@H](OC)C[C@H]2O)[C@@H]1C[C@@]2(O)[C@H](OC(=O)c3ccccc3)[C@@H]1[C@]4(OC(C)=O)[C@@H](O)[C@@H]2OC was read as KCNQ2 inh inactive and KCNQ2 enhance 3.6.
COc1ccccc1N1CCN(Cc2ccc(SC)cc2)CC1 was read as KCNQ2 inh inactive and KCNQ2 enhance 0.84.
COc1ccc(C(=O)Oc2cccc3cccnc23)cc1S(=O)(=O)N1CCOCC1 was read as KCNQ2 inh inactive.
Screening Cc1ccc(NP(=O)(Nc2ccc(C)cc2)Oc2ccccc2)cc1 returned KCNQ2 inh -7.1*, KCNQ2 enhance -7.1, KCNQ2 inh conf -31%*, KCNQ1 spec inactive, CHO Tl ctr inactive and KCNQ2 inh confirm active.
Screening Cc1ccc(-c2cc(-c3ccc(C)cc3)[n+](-c3ccccc3)c(-c3ccc(C)cc3)c2)cc1 returned KCNQ2 inh -13*, KCNQ2 enhance -13, KCNQ2 inh conf inactive, KCNQ1 spec inactive, CHO Tl ctr inactive, Kir21 conf inh 12%* and HEK293 Tl flux inactive.
Screening CCC1(CC)C(=O)N(Cc2ccccc2)C(=O)N(Cc2ccccc2)C1=O returned KCNQ2 inh -8.2*, KCNQ2 enhance -8.2, KCNQ2 inh conf inactive, KCNQ1 spec inactive and CHO Tl ctr inactive.
Screening FC(F)(F)c1ccc2c(c1)N(CCCN1CCN(CCCl)CC1)c1ccccc1S2 returned KCNQ2 inh -7*, KCNQ2 enhance -7, KCNQ2 inh conf -32%*, KCNQ1 spec inactive, CHO Tl ctr inactive and KCNQ2 inh confirm inactive.
Screening CN(C)C(=S)SSC(=S)N(C)C returned KCNQ2 inh -10*, KCNQ2 enhance -10, KCNQ2 inh conf inactive, KCNQ1 spec inactive and CHO Tl ctr inactive.
For CN1CC(C#N)C2(O)c3ccccc3CCC2C1 (stereo unspecified) the results were KCNQ2 inh inactive.
`CCOc1ccc(Cl)cc1CNCCc1ccc(F)cc1` gave KCNQ2 inh inactive, Kir21 conf inh 24%* and HEK293 Tl flux inactive.
For O=C(Nc1cccc2ccccc12)c1nn(C23CC4CC(CC(C4)C2)C3)cc1Br the results were KCNQ2 inh -8*, KCNQ2 enhance -8, KCNQ2 inh conf -26%*, KCNQ1 spec inactive, CHO Tl ctr inactive and KCNQ2 inh confirm inactive.
Screening COc1ccc(-n2c(Cc3cccc([N+](=O)[O-])c3)nc3ccccc3c2=O)cc1 returned KCNQ2 inh inactive.
Screening CC(=O)O[C@]1(C)C(=O)OC/C2=C/CN(C)CCC(OC(=O)[C@@](O)(C(C)O)C[C@H]1C)C2=O (stereo partly specified) returned KCNQ2 inh inactive and KCNQ2 enhance 1.4.
`COC(=O)C1=C(c2cc3ccccc3o2)C[C@@H]2CC[C@H]1N2C(=O)NCc1ccco1` gave KCNQ2 inh inactive and KCNQ2 enhance 0.04.
Screening Oc1ccccc1-[n+]1c(-c2ccccc2)cc(-c2ccccc2)c(O)c1-c1ccccc1 returned KCNQ2 inh inactive.
`CCc1c(C)nc(N)nc1N1N=C1SCC#N` gave KCNQ2 inh inactive and KCNQ2 enhance 2.5.
CCCCn1c(=O)c(C(=O)NC(C)c2ccccc2)c(O)c2ccccc21 (stereo unspecified) was read as KCNQ2 inh -12*, KCNQ2 enhance -12, KCNQ2 inh conf inactive, KCNQ1 spec inactive and CHO Tl ctr inactive.
For CCCOC(=O)c1ccc(-[n+]2c(-c3ccccc3)cc(-c3ccccc3)cc2-c2ccccc2)cc1 the results were KCNQ2 inh -6.9*, KCNQ2 enhance -6.9, Kir21 conf inh 36%* and HEK293 Tl flux inactive.
For O=c1c2ccccc2nc(-c2ccccc2Cl)n1-c1cccc(O)c1 the results were KCNQ2 inh inactive.
Screening CCOC(=O)c1cccc(-[n+]2c(-c3ccccc3)cc(-c3ccccc3)cc2-c2ccccc2)c1 returned KCNQ2 inh -7.3*, KCNQ2 enhance -7.3, KCNQ2 inh conf -32%*, KCNQ1 spec inactive, CHO Tl ctr inactive, KCNQ2 inh confirm inactive, Kir21 conf inh inactive and HEK293 Tl flux inactive.
For CCC1=Nc2cc(C(=O)N3CCC4(CC3)OCCO4)ccc2Sc2ccc(Br)cc21 the results were KCNQ2 inh inactive.
Screening CNCC(O)c1cccc(OC(=O)c2ccccc2C)c1 (stereo unspecified) returned KCNQ2 inh inactive and KCNQ2 enhance 0.15.
For CC(C)(C)c1cc([N+](=O)[O-])cc(C(C)(C)C)c1O the results were KCNQ2 inh inactive.
`Cc1ccc(-c2cc(-c3ccc(C)cc3)[n+](C)o2)cc1` gave KCNQ2 inh inactive.
